Laboratory results: PubChem BioAssay (Tox21)
Results filed as inconclusive are left out. Activity calls are given as the source filed them. Unless noted, calls come from the whole dose curve; as a rule, active = well fitted curve in the direction sought with a large enough effect in the repeat runs; inconclusive = weak or mixed curves; inactive = no such curve, though single readings can be large; an effect the other way counts as inactive or inconclusive.

Tests used:
[1] = qHTS assay to identify aromatase inhibitors - cell viability counter screen (AID 743084);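 note: cells stimulated with testosterone during compound exposure; nearly all actives have a fitted effect of over 55% in size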
[2] = biological target: Aryl hydrocarbon receptor (Homo sapiens) (UniProt P35869); test: qHTS assay to identify small molecule that activate the aryl hydrocarbon receptor (AhR) signaling pathway (AID 743085);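 note: HG2L7.5c1 human HepG2 liver cells with stably integrated DRE-driven firefly reporter; series mostly up to about 70 µM; nearly all actives have a fitted effect of over 15% in size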
Sequence of Aryl hydrocarbon receptor (Homo sapiens) (P35869 whole entry, looked up): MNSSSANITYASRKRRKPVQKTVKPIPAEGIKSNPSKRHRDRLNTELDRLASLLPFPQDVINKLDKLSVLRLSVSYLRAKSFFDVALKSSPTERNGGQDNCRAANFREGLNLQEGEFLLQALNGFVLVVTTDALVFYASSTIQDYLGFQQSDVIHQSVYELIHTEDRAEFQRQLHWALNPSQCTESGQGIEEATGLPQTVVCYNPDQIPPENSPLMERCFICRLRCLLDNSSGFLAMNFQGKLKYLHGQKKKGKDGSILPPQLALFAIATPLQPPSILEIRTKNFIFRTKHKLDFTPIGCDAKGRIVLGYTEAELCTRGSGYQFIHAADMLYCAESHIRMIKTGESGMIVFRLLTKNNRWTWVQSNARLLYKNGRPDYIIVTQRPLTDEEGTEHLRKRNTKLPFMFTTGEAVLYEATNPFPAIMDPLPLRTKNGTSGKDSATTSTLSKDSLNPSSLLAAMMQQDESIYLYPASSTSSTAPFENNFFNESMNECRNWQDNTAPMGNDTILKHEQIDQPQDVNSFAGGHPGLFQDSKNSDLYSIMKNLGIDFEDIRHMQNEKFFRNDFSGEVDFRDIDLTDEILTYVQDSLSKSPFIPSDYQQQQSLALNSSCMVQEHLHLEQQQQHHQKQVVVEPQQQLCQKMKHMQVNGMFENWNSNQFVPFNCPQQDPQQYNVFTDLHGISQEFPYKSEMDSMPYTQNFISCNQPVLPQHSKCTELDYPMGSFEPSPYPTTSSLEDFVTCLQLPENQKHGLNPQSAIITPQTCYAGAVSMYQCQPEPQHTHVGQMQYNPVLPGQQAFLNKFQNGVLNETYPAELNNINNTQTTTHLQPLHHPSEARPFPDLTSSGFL
Summary of the method: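 HepG2 cells (HG2L7.5c1) stably carrying a firefly luciferase reporter driven by 20 dioxin responsive elements were exposed to compound for 24 h at 37C after a 5 h settling period; luminescence rise (ONE-Glo) indicated activation.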

[3] = qHTS assay to identify small molecule that activate the aryl hydrocarbon receptor (AhR) signaling pathway - cell viability counter screen (AID 743086);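 note: HepG2 liver cells carrying the AhR DRE luciferase reporter; series mostly up to about 70 µM; nearly all actives have a fitted effect of over 45% in size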
Summary of the method: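 HepG2-AhR-luc (HG2L7.5c1) cells, 4000/well, treated 24 h at 37 C with compound; viability measured as CellTiter-Fluor fluorescence after 30 min in the same wells as the luciferase read.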

[4] = biological target: Peroxisome proliferator-activated receptor gamma (Homo sapiens) (UniProt P37231); test: qHTS assay to identify small molecule agonists of the peroxisome proliferator-activated receptor gamma (PPARg) signaling pathway (AID 743094; active = well fitted activation curve with a large enough effect in the signal ratio in the repeat runs, not every such curve was filed as active; the % refers to the signal ratio)
Sequence of Peroxisome proliferator-activated receptor gamma (Homo sapiens) (P37231 whole entry, looked up): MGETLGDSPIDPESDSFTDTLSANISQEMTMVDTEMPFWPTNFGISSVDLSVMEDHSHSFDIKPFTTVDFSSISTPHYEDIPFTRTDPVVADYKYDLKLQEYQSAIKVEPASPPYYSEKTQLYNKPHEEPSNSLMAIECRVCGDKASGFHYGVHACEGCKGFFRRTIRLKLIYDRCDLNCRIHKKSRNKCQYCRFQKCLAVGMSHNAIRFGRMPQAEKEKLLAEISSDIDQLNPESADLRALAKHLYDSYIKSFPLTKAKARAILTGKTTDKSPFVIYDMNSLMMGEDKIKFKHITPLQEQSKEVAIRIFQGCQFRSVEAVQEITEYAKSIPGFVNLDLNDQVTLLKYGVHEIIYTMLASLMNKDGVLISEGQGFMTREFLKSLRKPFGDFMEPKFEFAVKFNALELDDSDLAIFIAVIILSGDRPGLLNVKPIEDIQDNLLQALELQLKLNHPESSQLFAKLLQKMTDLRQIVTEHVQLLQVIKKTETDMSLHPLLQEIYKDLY
Summary of the method: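 Stably transfected HEK293H cells (GeneBLAzer PPARg UAS-bla) were incubated with test substances for 17 h at 37C after a 5 h pre-incubation; beta-lactamase activity was then detected by FRET substrate fluorescence.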

[5] = biological target: Peroxisome proliferator-activated receptor gamma (Homo sapiens) (UniProt P37231); test: qHTS assay to identify small molecule antagonists of the peroxisome proliferator-activated receptor gamma (PPARg) signaling pathway (AID 743191; calls by dose curve; note: series mostly up to about 63 µM; nearly all actives have a fitted effect of over 30% in size)
Summary of the method: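 GeneBLAzer PPARg UAS-bla HEK293H cells, 5 h post-plating, exposed to compounds 17 h at 37C. LiveBLAzer B/G FRET substrate added for 1 h at room temperature; beta-lactamase reporter read by fluorescence intensity.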

[6] = qHTS assay to identify small molecule antagonists of the peroxisome proliferator-activated receptor gamma (PPARg) signaling pathway - cell viability counter screen (AID 743194); note: nearly all actives have a fitted effect of over 55% in size
Summary of the method: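 Cytotoxicity counter screen in PPARg-bla HEK293H cells, same wells as reporter assay. Compounds plus 50 nM rosiglitazone (final) for 17 h at 37 C, then viability read by CellTiter-Glo luminescence.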

[7] = qHTS assay for small molecule agonists of the antioxidant response element (ARE) signaling pathway (AID 743202; active = well fitted activation curve with a large enough effect in the signal ratio in the repeat runs, not every such curve was filed as active; the % refers to the signal ratio)
Summary of the method: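 Agonist mode reporter screen: HepG2 cells with ARE-controlled beta-lactamase are incubated with test compounds for 16 h at 37 C, and beta-lactamase activity is measured as fluorescence of cleaved B/G FRET substrate.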

[8] = qHTS assay for small molecule agonists of the antioxidant response element (ARE) signaling pathway - cell viability counter screen (AID 743203; calls by dose curve; note: nearly all actives have a fitted effect of over 55% in size)
Summary of the method: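 Cells (ARE-bla HepG2, 2,000/well) receive DMSO-dissolved compounds after a 5 hrs rest. Plates incubate 16 hrs at 37C/5% CO2. CellTiter-Glo luminescence is then recorded after 30 min at room temperature.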

[9] = qHTS assay for small molecule activators of the heat shock response signaling pathway - cell viability counter screen (AID 743209); note: nearly all actives have a fitted effect of over 50% in size
Summary of the method: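 Quantitative HTS format, Tox21 10K library. HeLa cells carrying an HSE-driven beta-lactamase reporter were treated 5 h at 37 C, then assessed for viability by CellTiter-Glo luminescence.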

[10] = qHTS assay for small molecule activators of the heat shock response signaling pathway (AID 743210; active = well fitted activation curve with a large enough effect in the signal ratio in the repeat runs, with a control signal flat, not every such curve was filed as active; the % refers to the signal ratio;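 note: HeLa cells with beta-lactamase reporter driven by heat shock elements; series mostly up to about 63 µM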)
Summary of the method: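 Quantitative high-throughput format using an engineered HeLa line in which heat shock response elements drive beta-lactamase; after 5 h with compound, cells received a B/G FRET substrate and fluorescence was read.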

[11] = qHTS assay to identify small molecule agonists of the peroxisome proliferator-activated receptor delta (PPARd) signaling pathway - cell viability counter screen (AID 743211); note: nearly all actives have a fitted effect of over 55% in size
Summary of the method: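 PPARd-bla HEK293H cells (UAS-beta-lactamase reporter) were treated with compounds for 17 h at 37 C. Viability was then read in the same wells by CellTiter-Glo luminescence after 30 min at room temperature.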

[12] = biological target: Peroxisome proliferator-activated receptor delta (Homo sapiens) (UniProt Q03181); test: qHTS assay to identify small molecule agonists of the peroxisome proliferator-activated receptor delta (PPARd) signaling pathway (AID 743212; calls by dose curve)
Sequence of Peroxisome proliferator-activated receptor delta (Homo sapiens) (Q03181 whole entry, looked up): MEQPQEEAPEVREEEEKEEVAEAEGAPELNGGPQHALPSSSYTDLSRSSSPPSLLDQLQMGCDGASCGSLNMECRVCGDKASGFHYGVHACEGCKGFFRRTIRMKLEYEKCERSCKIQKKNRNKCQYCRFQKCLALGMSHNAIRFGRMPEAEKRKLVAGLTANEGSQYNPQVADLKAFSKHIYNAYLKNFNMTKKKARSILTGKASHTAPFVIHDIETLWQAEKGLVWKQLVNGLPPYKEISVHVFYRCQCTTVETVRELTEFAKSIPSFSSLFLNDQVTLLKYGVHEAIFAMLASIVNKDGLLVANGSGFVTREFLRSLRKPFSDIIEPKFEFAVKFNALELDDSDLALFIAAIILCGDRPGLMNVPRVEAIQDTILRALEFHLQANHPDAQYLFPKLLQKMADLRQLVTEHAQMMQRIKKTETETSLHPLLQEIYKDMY
Summary of the method: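 Quantitative high-throughput agonist screen in a HEK293H beta-lactamase reporter line under UAS control. Compounds in DMSO, at 37 C. Fluorescence read after 2 h with FRET substrate at room temperature.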

[13] = qHTS assay to identify small molecule antagonists of the peroxisome proliferator-activated receptor delta (PPARd) signaling pathway - cell viability counter screen (AID 743213); note: nearly all actives have a fitted effect of over 50% in size
Summary of the method: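 CellTiter-Glo was added to PPARd-bla HEK293H wells following 17 h compound treatment in the presence of 300 nM L165041. Luminescence was recorded after 30 min at room temperature.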

[14] = biological target: Peroxisome proliferator-activated receptor delta (Homo sapiens) (UniProt Q03181); test: qHTS assay to identify small molecule antagonists of the peroxisome proliferator-activated receptor delta (PPARd) signaling pathway (AID 743215; active = well fitted inhibition curve with a large enough effect in the signal ratio in the repeat runs, not every such curve was filed as active; the % refers to the signal ratio;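 note: cells stimulated with agonist L165041 at 300 nM final during compound exposure; series mostly up to about 62 µM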)
Summary of the method: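 Antagonist-mode beta-lactamase reporter screen: HEK293H cells with UAS-bla under PPARd control, stimulated by 300 nM L165041 (final) alongside test compound for 17 h at 37 C, then FRET fluorescence after 2 h substrate incubation.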

[15] = qHTS assay to identify small molecule agonists of the farnesoid-X-receptor (FXR) signaling pathway - cell viability counter screen (AID 743218); note: nearly all actives have a fitted effect of over 45% in size
Summary of the method: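 In GeneBLAzer FXR-UAS-bla HEK 293T cells, compounds act for 16 h at 37 C. Cell viability is then scored in the reporter wells by CellTiter-Glo, 30 min at RT, luminescence.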

[16] = qHTS assay to identify small molecule antagonists of the farnesoid-X-receptor (FXR) signaling pathway - cell viability counter screen (AID 743221; active = well fitted cell-killing curve with a large enough effect in the repeat runs, not every such curve was filed as active; note: nearly all actives have a fitted effect of over 50% in size)
Summary of the method: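 FXR-UAS-bla HEK 293T cells were treated with test compounds plus chenodeoxycholic acid (50 uM final) for 16 h at 37 C. Cell viability in the same wells was then read as CellTiter-Glo luminescence after 30 min at room temperature.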

[17] = biological target: Vitamin D3 receptor (Homo sapiens) (UniProt P11473); test: qHTS assay to identify small molecule agonists of the vitamin D receptor (VDR) signaling pathway (AID 743222; calls by dose curve)
Sequence of Vitamin D3 receptor (Homo sapiens) (P11473 whole entry, looked up): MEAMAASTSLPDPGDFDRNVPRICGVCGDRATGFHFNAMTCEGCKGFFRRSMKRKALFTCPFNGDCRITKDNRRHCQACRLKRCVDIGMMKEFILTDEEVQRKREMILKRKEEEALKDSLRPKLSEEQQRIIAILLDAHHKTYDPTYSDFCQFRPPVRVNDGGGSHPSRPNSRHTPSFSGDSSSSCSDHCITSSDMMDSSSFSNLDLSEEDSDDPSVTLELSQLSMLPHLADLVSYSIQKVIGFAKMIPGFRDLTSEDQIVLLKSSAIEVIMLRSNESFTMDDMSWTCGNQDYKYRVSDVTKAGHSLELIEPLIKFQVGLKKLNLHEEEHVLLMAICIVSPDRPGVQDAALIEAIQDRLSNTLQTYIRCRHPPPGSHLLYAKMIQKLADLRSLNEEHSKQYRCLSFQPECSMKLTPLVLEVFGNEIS
Summary of the method: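 Agonist activity measured in VDR-bla reporter cells. Exposure 16 h, 37C, 5% CO2; detection by B/G FRET substrate, 2 h RT.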

[18] = biological target: Vitamin D3 receptor (Homo sapiens) (UniProt P11473); test: qHTS assay to identify small molecule antagonists of the vitamin D receptor (VDR) signaling pathway (AID 743223; active = well fitted inhibition curve with a large enough effect in the signal ratio in the repeat runs, not every such curve was filed as active; the % refers to the signal ratio)
Summary of the method: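 VDR-bla cells were plated, incubated 4 h at 37C, then given compound and 1alpha,25-dihydroxyvitamin D3 (3 nM final). After 16 h at 37C, LiveBLAzer B/G FRET substrate was added for 2 h at room temperature and fluorescence read.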

[19] = biological target: Bile acid receptor (Homo sapiens) (UniProt Q96RI1); test: qHTS assay to identify small molecule antagonists of the farnesoid-X-receptor (FXR) signaling pathway (AID 743217; active = well fitted inhibition curve with a large enough effect in the signal ratio in the repeat runs, not every such curve was filed as active; the % refers to the signal ratio)
Sequence of Bile acid receptor (Homo sapiens) (Q96RI1 whole entry, looked up): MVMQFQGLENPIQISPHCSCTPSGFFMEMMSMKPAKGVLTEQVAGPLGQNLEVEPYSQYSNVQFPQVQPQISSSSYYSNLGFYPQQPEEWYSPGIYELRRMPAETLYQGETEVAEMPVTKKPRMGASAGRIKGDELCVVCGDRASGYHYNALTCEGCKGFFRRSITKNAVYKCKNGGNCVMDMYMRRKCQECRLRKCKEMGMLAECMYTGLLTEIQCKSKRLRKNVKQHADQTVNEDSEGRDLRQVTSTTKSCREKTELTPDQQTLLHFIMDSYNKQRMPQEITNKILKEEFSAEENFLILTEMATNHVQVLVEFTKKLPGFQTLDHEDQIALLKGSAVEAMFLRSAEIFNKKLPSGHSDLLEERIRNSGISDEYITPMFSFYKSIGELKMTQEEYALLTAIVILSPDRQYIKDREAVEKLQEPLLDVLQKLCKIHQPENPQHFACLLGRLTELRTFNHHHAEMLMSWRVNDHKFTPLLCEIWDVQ
Summary of the method: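 Beta-lactamase reporter under UAS control in HEK 293T cells; compound exposure 16 h at 37 °C in the presence of chenodeoxycholic acid (50 uM final); signal from B/G FRET substrate after 2 h at room temperature.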

[20] = biological target: Bile acid receptor (Homo sapiens) (UniProt Q96RI1); test: qHTS assay to identify small molecule agonists of the farnesoid-X-receptor (FXR) signaling pathway (AID 743220; active = well fitted activation curve with a large enough effect in the signal ratio in the repeat runs, not every such curve was filed as active; the % refers to the signal ratio)
Summary of the method: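 Beta-lactamase reporter under UAS control in GeneBLAzer FXR HEK 293T cells (5000/well) measured with LiveBLAzer FRET substrate after 2 h at room temperature. Compound exposure lasted 16 h at 37C.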
% is set by controls: 0 for no effect and ±100 for the full control effect.

O=C(OCCc1ccccc1)c1ccccc1
inactive: Potency [1] | Potency [2] | Potency [3] | Potency [4] | Potency [5] | Potency [6] | Potency [7] | Potency [8] | Potency [9] | Potency [10] | Potency [11] | Potency [12] | Potency [13] | Potency [14] | Potency [15] | Potency [16] | Potency [17] | outcome [18]

OCCNCc1ccccc1
inactive: Potency [1] | Potency [2] | Potency [3] | Potency [4] | Potency [5] | Potency [6] | Potency [7] | Potency [8] | Potency [9] | Potency [11] | Potency [12] | Potency [13] | Potency [14] | Potency [16] | Potency [17]

CN(C)c1ccc(CCO)cc1
inactive: Potency [1] | Potency [2] | Potency [3] | Potency [4] | Potency [5] | Potency [6] | Potency [7] | Potency [8] | Potency [9] | Potency [10] | Potency [11] | Potency [12] | Potency [13] | Potency [14] | Potency [15] | Potency [17] | outcome [18]

CC(CC=O)c1ccccc1 (centres undefined)
inactive: Potency [1] | Potency [2] | Potency [3] | Potency [4] | Potency [5] | Potency [6] | Potency [7] | Potency [8] | Potency [9] | Potency [10] | Potency [11] | Potency [12] | Potency [13] | Potency [14] | Potency [16] | Potency [17] | outcome [18]

CN(C)CCN(Cc1ccccc1)c1ccccn1
inactive: Potency [1] | Potency [2] | Potency [3] | Potency [4] | Potency [5] | Potency [6] | Potency [7] | Potency [8] | Potency [9] | Potency [10] | Potency [12] | Potency [13] | Potency [14] | Potency [16] | Potency [17] | outcome [18]

CCCCC(CC)COC(=O)CCCCCCCCC(=O)OCC(CC)CCCC (centres undefined)
inactive: Potency [1] | Potency [2] | Potency [3] | Potency [4] | Potency [5] | Potency [6] | Potency [7] | Potency [8] | Potency [9] | Potency [10] | Potency [11] | Potency [13] | Potency [14] | Potency [19] | Potency [15] | Potency [20] | Potency [16] | Potency [17] | outcome [18]

O=C(O)CNCC(=O)O
inactive: activity change, negative = cytotoxicity [1] -0.604% [at 8.47 µM] | activation [2] 1.31% [at 8.47 µM] | viability change, negative = cytotoxic [3] -0.209% [at 8.47 µM] | activation [4] 0.605% [at 7.08 µM] | ratio activity, negative = inhibition [5] 11.9% [at 5.95 µM] | activity change, negative = cytotoxicity [6] 0.536% [at 5.95 µM] | activation [7] -1.79% [at 8.36 µM] | viability change, negative = cytotoxic [8] 1.43% [at 8.36 µM] | activity change, negative = cytotoxicity [9] 4.62% [at 5.95 µM] | activation [10] -0.342% [at 5.95 µM] | viability change, negative = cytotoxic [13] -5.77% [at 6.26 µM] | ratio activity, negative = inhibition [14] -0.396% [at 6.26 µM] | viability change, negative = cytotoxic [15] -1.74% [at 5.95 µM] | activation [20] 1.91% [at 5.95 µM] | activity change, negative = cytotoxicity [16] -4.51% [at 5.95 µM] | activation [17] 4.1% [at 6.01 µM]

CC[N+]1(CC)CCC(=C(c2ccccc2)c2ccccc2)C1C (centres undefined)
inactive: Potency [1] | Potency [2] | Potency [3] | Potency [4] | Potency [5] | Potency [6] | Potency [7] | Potency [8] | Potency [9] | Potency [10] | Potency [11] | Potency [13] | Potency [14] | Potency [15] | Potency [16] | Potency [17] | outcome [18]

Cc1c(N)cccc1[N+](=O)[O-]
inactive: Potency [1] | Potency [2] | Potency [3] | Potency [4] | Potency [5] | Potency [6] | Potency [7] | Potency [8] | Potency [9] | Potency [10] | Potency [11] | Potency [12] | Potency [13] | Potency [14] | Potency [16]

CC(C)(C)Cl
inactive: Potency [1] | Potency [2] | Potency [3] | Potency [4] | Potency [5] | Potency [6] | Potency [7] | Potency [8] | Potency [9] | Potency [10] | Potency [11] | Potency [13] | Potency [15] | Potency [20] | Potency [16] | Potency [17] | outcome [18]

CCCCC(CC)COC(=O)COc1ccc(Cl)cc1Cl (centres undefined)
inactive: Potency [1] | Potency [2] | Potency [3] | Potency [4] | Potency [5] | Potency [6] | Potency [7] | Potency [8] | Potency [9] | Potency [10] | Potency [11] | Potency [15] | Potency [17] | outcome [18]

C[N+]1(CC2COC(c3ccccc3)(C3CCCCC3)O2)CCCCC1 (centres undefined)
inactive: Potency [1] | Potency [2] | Potency [3] | Potency [4] | Potency [5] | Potency [6] | Potency [7] | Potency [8] | Potency [9] | Potency [10] | Potency [11] | Potency [13] | Potency [15] | Potency [16]

O=C1c2ccccc2S(=O)(=O)N1CCCCN1CCN(c2ncccn2)CC1
inactive: Potency [1] | Potency [2] | Potency [3] | Potency [4] | Potency [5] | Potency [6] | Potency [7] | Potency [8] | Potency [9] | Potency [11] | Potency [13] | Potency [15] | Potency [16]

CC(=O)c1cccc([N+](=O)[O-])c1
inactive: Potency [1] | Potency [2] | Potency [3] | Potency [4] | Potency [5] | Potency [6] | Potency [7] | Potency [8] | Potency [9] | Potency [10] | Potency [11] | Potency [12] | Potency [13] | Potency [14] | Potency [19] | Potency [15] | Potency [20] | Potency [16] | Potency [17] | outcome [18]

Cc1cccc(C)c1NC(=O)CN(CC(=O)O)CC(=O)O
inactive: Potency [1] | Potency [2] | Potency [3] | Potency [4] | Potency [5] | Potency [6] | Potency [7] | Potency [8] | Potency [9] | Potency [10] | Potency [11] | Potency [12] | Potency [14] | Potency [15] | Potency [20] | Potency [17]
